From PubChem BioAssay (NCATS) come the findings set out here.

In experiment [1] the test system is Zika virus NS2B-NS3 protease (linked construct). Put plainly: Primary screen NINDS Rhodamine qHTS for Zika virus inhibitors (AID 1347160). Further: nearly all actives have a fitted effect of over 55% in size. Further: potency means the concentration at half of the fitted maximal effect. On activity change, negative = inhibition: on the % scale 0 is the no-effect control and ±100 the full control effect. A digest of the protocol: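 Aprotinin served as in-plate control. Conditions: 25 nM linked NS2B-NS3, pH 8.0 Tris buffer, titrated compounds, 15 min preincubation and 15 min reaction with 1.5 microM Rhod110 substrate at room temperature.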
For orientation: qHTS replaces the single test concentration by a dilution series.

A short description of experiment [2]: OV-KATE Cancer Cell Toxicity qHTS against the NCATS CANVASS Library (AID 1347345). Further: potency means the concentration at half of the fitted maximal effect. The procedure, abridged:
(§1)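 Viability was assessed by adding CellTiter-Glo reagent to treated cultures and reading luminescence after 15min at room temperature. Treatment lasted 72 h at 37 degrees C/5% CO2, using an 11-point series on 1000 cells/well.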

A short description of experiment [3]: HPAF-II Cancer Cell Toxicity qHTS against the NCATS CANVASS Library (AID 1347346). Further: nearly all actives have a fitted effect of over 55% in size. Further: potency means the concentration at half of the fitted maximal effect. A digest of the protocol: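 First, HPAF-II cells are plated (1000 cells/well) and held 4 h at 37 degrees C. Next, compounds are pin-transferred as an 11-point series. After 72 h, CellTiter-Glo is added and luminescence measured.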
Experiment [4] in a line: OV-SAHO Cancer Cell Toxicity qHTS against the NCATS CANVASS Library (AID 1347348). Further: nearly all actives have a fitted effect of over 55% in size. Further: potency means the concentration at half of the fitted maximal effect. A digest of the protocol:
as §1

Experiment [5] in a line: HEK293 24hr Apoptosis Induction qHTS against the NCATS CANVASS Library (AID 1347359). Further: 0% is about no effect. A digest of the protocol:
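Caspase-3/7 activation measured as luminescence from the DEVD-based Caspase-Glo reagent, 15 min at room temperature, following 24-hour compound treatment of HEK293 cells.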

Experiment [6] is described as follows: HEK293 12hr Apoptosis Induction qHTS against the NCATS CANVASS Library (AID 1347361). Further: 0% is about no effect. The procedure, abridged: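 Read-out: Caspase-Glo 3/7 luminescence (DEVD substrate), 15 min RT. Preceded by 12 h compound exposure of HEK293, 500 cells/well, 11-pt qHTS titration; doxorubicin titration as control.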
The test system of experiment [7] is NAD(P)H diaphorase (Clostridium kluyveri). Nature of the experiment: Diaphorse counterscreen qHTS: Assay Interference Panel against the NCATS CANVASS Library (AID 1347362). Further: 0% is about no effect. A digest of the protocol: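 Counterscreen for coupling-enzyme interference: resorufin fluorescence from resazurin/NADH turnover, read after 5 min at room temperature. Compounds were tested over an 11-point series after 15 min dark preincubation with diaphorase in PBS-Tween.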
On the technique in general: Counterscreens check selectivity or assay interference.

Experiment [8] concerns the target Luciferin 4-monooxygenase (Photinus pyralis) (UniProt P08659). Nature of the experiment: Firefly luciferase counterscreen qHTS: Assay Interference Panel against the NCATS CANVASS Library (AID 1347363). Further: series mostly up to about 57 µM; 0% is about no effect. The procedure, abridged: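 Luminescence inhibition readout: compounds (11-point qHTS) sat 15 min at room temperature with substrate mix (0.013 mM luciferin and ATP), then firefly luciferase was added and signal read 5 min later.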

The target of experiment [9] is Nuclear receptor subfamily 1 group I member 3 (Homo sapiens) (UniProt Q14994). Nature of the experiment: qHTS for Constitutive Androstane Receptor (CAR) Agonist screened against the NCATS CANVASS Library (AID 1347373).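 Further: every well also contained 1.5 µM PK11195 alongside the test compound; 0% is about no effect.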 The procedure, abridged: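 Cells were plated and allowed to attach for 4hr, then dosed with compound in an 11-point series alongside 1.5uM PK11195. After 24hr at 37C, viability was measured fluorometrically and CAR-driven CYP2B6 reporter luminescence was recorded.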
Chain of Nuclear receptor subfamily 1 group I member 3 (Homo sapiens) (Q14994 whole entry, looked up): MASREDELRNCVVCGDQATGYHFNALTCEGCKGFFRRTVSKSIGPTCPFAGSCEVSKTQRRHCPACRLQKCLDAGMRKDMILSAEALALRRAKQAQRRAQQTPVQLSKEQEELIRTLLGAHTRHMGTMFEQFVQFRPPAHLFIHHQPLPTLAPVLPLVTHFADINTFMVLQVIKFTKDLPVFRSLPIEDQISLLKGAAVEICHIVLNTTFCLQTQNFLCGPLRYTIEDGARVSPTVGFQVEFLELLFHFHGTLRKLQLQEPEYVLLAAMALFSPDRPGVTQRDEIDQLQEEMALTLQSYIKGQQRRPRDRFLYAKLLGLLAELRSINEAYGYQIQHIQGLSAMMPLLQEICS

A short description of experiment [10]: 10-beta competent E. coli microbial cell viability qHTS against the NCATS CANVASS Library (AID 1347376). Further: series mostly up to about 46 µM; 0% is about no effect. The procedure, abridged:
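Bacterial suspension diluted to 0.2 OD was dosed with compounds, 11-point series, then held overnight at 37C. BacTiter-Glo reagent was added, and after 20 min at room temperature ATP-dependent luminescence was measured.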

Experiment [11] can be described thus: qHTS for H2AX Agonists against the NCATS CANVASS Library (AID 1347378). Further: 0% is about no effect. The procedure, abridged: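 CHO-K1 cells were plated overnight at 37C, then exposed to compounds (concentration series, 0.76% DMSO final) for 3 hr at 37C. Lysates received Eu-cryptate anti-pH2AX (S139) and d2 anti-H2AX antibodies; after 24 hr at room temperature, TR-FRET 665/620 nm ratio was read.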

A short description of experiment [12]: Inflammasome Signaling qHTS Counterscreen: IL-1-beta AlphaLISA counterscreen against the NCATS CANVASS Library (AID 1347381).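 Further: cell-free check with purified IL-1β in medium and no THP-1 cells; series mostly up to about 57 µM; 0% is about no effect.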 The procedure, abridged: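 Purified IL-1-beta (4 pg/well) + compound, 11-pt conc. series; acceptor beads 6 ug/mL + biotin-Ab 0.6 nM final, 1 h RT; SA-donor 24 ug/ml final, 30 min dark RT; read ex 680/em 615.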
The nature of experiment [13]: Primary qHTS for small molecule stabilizers of the endoplasmic reticulum resident proteome: Secreted ER Calcium Modulated Protein (SERCaMP) assay (AID 1508630). Further: on the % scale 0 is the no-effect control and ±100 the full control effect. A digest of the protocol: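 The SH-SY5Y reporter protocol was run at 3 concentrations up to 38.3 uM (primary) or 11 concentrations (follow-up): 16 h compound, 100 nM thapsigargin for 4 h, then extracellular luciferase luminescence.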

Experiment [14] has as its target Glucocorticoid receptor (Homo sapiens) (UniProt P04150). Nature of the experiment: GR-GFP Redistribution (AID 450;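 active means compounds whose dose series gives a full or clear partial fitted curve of increased nuclear translocation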; further: potency means the concentration at half of the fitted maximal effect). The note with it: U2OS GR-GFP nuclear translocation, laser cytometry, 2 h.

Values without a mark were called inactive. Inconclusive results are not listed. Activity calls are given as the source filed them. Unless noted, the call rests on the fitted dose curve; in most records, active means well fitted curve in the direction sought with a large enough effect; inconclusive means small, poorly fitted or top-dose-only effect, or another doubt; inactive means no such curve, though single readings can be large; an effect the other way counts as inactive or inconclusive.

Chain of Luciferin 4-monooxygenase (Photinus pyralis) (P08659 whole entry, looked up): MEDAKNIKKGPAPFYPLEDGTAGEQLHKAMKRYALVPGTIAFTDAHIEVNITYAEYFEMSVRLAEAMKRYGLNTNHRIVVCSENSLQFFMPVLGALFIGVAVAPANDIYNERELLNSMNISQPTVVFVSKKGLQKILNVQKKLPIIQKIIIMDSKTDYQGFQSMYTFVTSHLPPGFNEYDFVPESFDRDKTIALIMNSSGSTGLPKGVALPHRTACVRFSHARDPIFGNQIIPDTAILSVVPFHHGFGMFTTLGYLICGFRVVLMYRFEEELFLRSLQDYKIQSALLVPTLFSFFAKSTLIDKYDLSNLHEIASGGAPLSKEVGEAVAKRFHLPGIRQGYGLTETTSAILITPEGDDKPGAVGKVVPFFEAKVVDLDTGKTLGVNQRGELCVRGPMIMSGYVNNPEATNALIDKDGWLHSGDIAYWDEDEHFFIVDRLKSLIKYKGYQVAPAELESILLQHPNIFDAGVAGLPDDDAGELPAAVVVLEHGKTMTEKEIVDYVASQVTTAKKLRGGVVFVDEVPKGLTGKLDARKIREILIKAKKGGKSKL
Chain of Glucocorticoid receptor (Homo sapiens) (P04150 whole entry, looked up): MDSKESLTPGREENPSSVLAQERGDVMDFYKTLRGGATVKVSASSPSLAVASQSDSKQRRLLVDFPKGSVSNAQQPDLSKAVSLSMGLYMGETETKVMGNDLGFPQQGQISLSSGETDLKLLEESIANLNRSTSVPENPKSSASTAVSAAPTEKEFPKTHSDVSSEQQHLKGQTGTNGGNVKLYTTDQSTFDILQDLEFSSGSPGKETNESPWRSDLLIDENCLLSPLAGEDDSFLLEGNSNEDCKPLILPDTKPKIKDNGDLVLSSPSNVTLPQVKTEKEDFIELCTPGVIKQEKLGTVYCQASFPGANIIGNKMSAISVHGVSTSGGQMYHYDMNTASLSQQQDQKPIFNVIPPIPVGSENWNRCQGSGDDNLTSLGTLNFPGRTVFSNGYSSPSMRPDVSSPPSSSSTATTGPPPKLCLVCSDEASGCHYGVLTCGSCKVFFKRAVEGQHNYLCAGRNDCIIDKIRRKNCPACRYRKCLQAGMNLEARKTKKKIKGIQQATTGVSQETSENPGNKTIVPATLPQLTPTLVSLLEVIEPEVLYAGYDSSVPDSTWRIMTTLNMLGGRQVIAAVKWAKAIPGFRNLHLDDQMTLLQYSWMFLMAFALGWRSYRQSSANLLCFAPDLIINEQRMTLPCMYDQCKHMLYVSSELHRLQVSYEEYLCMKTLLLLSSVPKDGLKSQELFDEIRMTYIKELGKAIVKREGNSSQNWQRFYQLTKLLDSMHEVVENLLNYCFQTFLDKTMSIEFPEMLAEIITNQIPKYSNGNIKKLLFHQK

With `CO[C@H](c1ccccc1)[C@H]1NC(=O)C(C)NC(=O)C(C[C@@H](C)CO)N(C)C(=O)[C@@H](C(O)c2cn(C(C)(C)C3CO3)c3ccccc23)NC(=O)C(C(C)C=C(C)C)NC(=O)C(CC(C)C)N(C)C(=O)C(C(C)C)NC1=O` (stereo not given in full), the Potency in experiment [1] is 21.6 µM (active). Besides, the Potency entry in experiment [2], in experiment [3], in experiment [4], in [5], in [6] and in [11] was “inactive” throughout. For the same molecule, the result in [7], in experiment [8], in experiment [9], in experiment [10] and in experiment [12] was inactive.

As to `CCCC[C@@H]1CC[C@H]2CCCC(CCC)N12` (stereo not given in full), in [1], the Potency was 49.3 µM (active). Besides, the Potency result in experiment [2], in experiment [3], in experiment [4], in [5], in [6] and in experiment [11] was “inactive” throughout. In addition, the outcome in [7], in experiment [8], in experiment [9], in [10] and in experiment [12] was inactive.

For `CCCCC[C@@H]1OC(=O)[C@@H](C)N(C)C(=O)[C@H](CCCCC)OC(=O)C(C)N(C)C(=O)[C@H](CCCCC)OC(=O)[C@@H](C)N(C)C(=O)[C@H](CCCCC)OC(=O)C(C)N(C)C1=O` (stereo not given in full), the Potency in [1] was 11 µM (active); in experiment [2], 8.38 µM (active); in [3], 6.68 µM (active); in experiment [4], 3.34 µM (active). The Potency entry in experiment [5], in experiment [6] and in experiment [11] was “inactive” in each case. The result in experiment [7], in experiment [8], in [9], in experiment [10] and in experiment [12] was inactive.

For `CNCCc1ccc(O)cc1`, the Potency entry in [1], in [2], in experiment [3], in [4], in experiment [5] and in experiment [6] was “inactive” in each case. Further, the Potency entry in [11] is “inactive”. The molecule was classed as inactive in [7], in experiment [8], in experiment [9], in experiment [10] and in experiment [12].

`CCCCC[C@@H](/C=C/C=C\C/C=C\C/C=C\CCCC(=O)O)OO`: in experiment [13], the activity change, negative = inhibition is -17.3% [at 0.478 µM].

`CC(C)C[C@H](NC(=O)[C@H](Cc1ccccc1)NC(=O)CNC(=O)[C@H](CO)NC(=O)[C@@H](N)Cc1ccc(O)cc1)C(=O)N[C@H](C(=O)O)[C@H](C)O`: the activity change, negative = inhibition in experiment [13] was -28.8% [at 3.88 µM].

Take `CC=C1CN(C=O)[C@H]2C[C@@H]1[C@@H](C(=O)OC)[C@@]13CCOC21Nc1ccccc13` (stereo not given in full): the Potency in [1] was 44 µM (active). In addition, the Potency entry in experiment [2], in [3], in [4], in experiment [5], in [6] and in experiment [11] was “inactive” in each case. The molecule was classed as inactive in experiment [7], in experiment [8], in [9], in experiment [10] and in experiment [12].

Turning to `CNCCc1c[nH]c2ccccc12`, the Potency in experiment [14] was more than 20.6 µM. Also, the Potency entry in experiment [1], in experiment [2], in [3], in [4], in [5] and in [6] was “inactive” in each case. The Potency entry in [11] was “inactive”. The molecule was classed as inactive in [7], in experiment [8], in experiment [9], in experiment [10] and in experiment [12].
